In assay [1] the test system is Zika virus NS2B-NS3 protease (unlinked complex). Description: Primary screen GU Rhodamine qHTS for Zika virus inhibitors: Unlinked NS2B-NS3 protease assay (AID 1347159). Further: nearly all actives have a fitted effect of over 60% in size. In outline:
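Noncovalent NS2B hydrophilic domain–NS3 protease domain complex (25 nM) preincubated 15 min at room temperature with compounds (up to 114 microM) in 10 mM Tris-HCl pH 8.0, 0.01% Tween 20; 1.5 microM Rhodamine110 substrate added, fluorescence change over 15 min fitted to Hill equation.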

Assay [2] relates to Zika virus NS2B-NS3 protease (linked construct). Kind of assay: Primary screen NINDS Rhodamine qHTS for Zika virus inhibitors (AID 1347160). Further: nearly all actives have a fitted effect of over 55% in size. In outline:
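Purified linked NS2B-NS3 protease (NS2B hydrophilic domain joined to NS3 protease by flexible linker), 25 nM in 10 mM Tris-HCl pH 8.0, 0.01% Tween 20. Compounds titrated, 15 min preincubation at room temperature; 1.5 microM Rhodamine110 substrate, FITC fluorescence change over 15 min.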

This is an account of results in PubChem BioAssay (NCATS).

SMILES strings stand for the structures. Results filed as inconclusive are left out. A number with no mark means an inactive call. The source made the active and inactive calls. The call rests on the fitted dose curve; in most records, active means well fitted inhibition curve with a large enough effect; inconclusive means small, poorly fitted or top-dose-only effect; inactive means no such curve, though single readings can be large or run the other way.
On the % scale 0 is the no-effect control and ±100 the full control effect.

Regarding `CNCc1ccc(-c2cc(-c3nc(-c4ccc(S(=O)(=O)C(C)C)cc4)cnc3N)on2)cc1`, the Potency entry in assay [1] and in assay [2] was “inactive” throughout.

`COC(=O)C1=COC(O[C@@H]2O[C@H](CO)[C@@H](O)[C@H](O)[C@H]2O)[C@H]2[C@@H]1[C@H](OC(=O)CCc1ccc(O)cc1)C[C@]2(C)O` (some centres not stated): the Potency entry in assay [1] and in assay [2] was “inactive” in each case.

In the case of `Cc1nc(C)c(-c2ccc(C3CCC(CC(=O)O)CC3)cc2)nc1C(N)=O` (configuration not stated), the Potency result in assay [1] and in assay [2] was “inactive” each time.

With `CN(C)c1nc(NC2CCC(NC(=O)c3ccc(F)c(F)c3)CC2)nc2ccccc12` (configuration not stated), the Potency entry in assay [1] and in assay [2] was “inactive” in each case.

On to `COCC1OC(OC(C)(C)C2CCC3(C)C=C(C4CCC5C4(C)CC(O)C4OC(C(C)(C)OC6OC(CO)C(O)C(O)C6NC(C)=O)CCC45C)CCC3O2)C(NC(C)=O)C(O)C1O` (configuration not stated), for which the Potency entry in assay [1] and in assay [2] was “inactive” in each case.

As to `COC1CC(OC2CCC3(C)C(=CCC4C3C(OC(C)=O)C(OC(=O)/C=C/c3ccccc3)C3(C)C(C(C)O)CCC43O)C2)OC(C)C1OC1CC(OC)C(OC2OC(C)C(OC3OC(CO)C(O)C(O)C3O)C(OC)C2O)C(C)O1` (configuration not stated), the activity change, negative = inhibition in assay [1] was 0.295% [at 19.1 µM]; in assay [2], 23.5% [at 10.7 µM].

Consider `CC(O)/C=C/C1(O)C(C)C(O[C@@H]2O[C@H](CO)[C@@H](O)[C@H](O)[C@H]2O)C(O)CC1(C)C` (some centres not stated), for which the Potency result in assay [1] and in assay [2] was “inactive” throughout.

With `C[C@@H]1O[C@@H](O[C@H]2[C@@H](OC(=O)[C@]34CCC(C)(C)CC3C3=CCC5[C@@]6(C)C[C@H](O)[C@H](O[C@@H]7O[C@H](C(=O)O)[C@@H](O)[C@H](O)[C@H]7O)[C@@](C)(C(=O)O)C6CC[C@@]5(C)[C@]3(C)CC4)OC[C@H](O)[C@@H]2O)[C@H](O)[C@H](O)[C@H]1O[C@@H]1OC[C@@H](O)[C@H](O)[C@H]1O` (some centres not stated), the Potency result in assay [1] and in assay [2] was “inactive” throughout.

In the case of `Cc1cc(C)cc(C(=O)NOCCCCCC(=O)NO)c1`, the Potency entry in assay [1] and in assay [2] was “inactive” each time.

As for `C[C@@H]([C@@H](O)c1ccc(O)cc1)N1CCC(O)(c2ccccc2)CC1`, the Potency result in assay [1] and in assay [2] was “inactive” each time.

As to `COc1ccc([C@@]2(O)c3c(ccc(CC=C(C)C)c3O)NC(=O)[C@@H]2OC)cc1`, the Potency result in assay [1] and in assay [2] was “inactive” throughout.

As to `COC(=O)C1=CO[C@@H](O[C@@H]2O[C@H](CO)[C@@H](O)[C@H](O)[C@H]2O)[C@@H]2C(CO)=CC[C@]12O`, the Potency result in assay [1] and in assay [2] was “inactive” in each case.

Turning to `C[C@@H]1O[C@@H](O[C@@H]2[C@@H](O)[C@@H](O[C@]3(CO)O[C@H](CO)[C@@H](O)[C@@H]3OC(=O)/C=C/c3ccc(O)cc3)O[C@H](CO)[C@H]2OC(=O)/C=C/c2ccc(O)cc2)[C@H](O)[C@H](O)[C@H]1O[C@@H]1O[C@@H](C)[C@H](O[C@@H]2OC[C@](O)(CO)[C@H]2O)[C@@H](O)[C@H]1O`, the Potency result in assay [1] and in assay [2] was “inactive” each time.

Take `CC(Nc1ncnc2nc[nH]c12)c1cc2cccc(Cl)c2c(=O)n1-c1ccccc1` (configuration not stated): the Potency entry in assay [1] and in assay [2] was “inactive” in each case.

In the case of `C=C(C(=O)O)C1CCC2(C)CCC(O)C(C)(O)C2C1` (configuration not stated), the Potency result in assay [1] and in assay [2] was “inactive” throughout.

Consider `CCN1CCN(Cc2ccc(Nc3ncc(F)c(-c4cc(F)c5nc(C)n(C(C)C)c5c4)n3)nc2)CC1`, for which the Potency result in assay [1] and in assay [2] was “inactive” each time.

Turning to `COc1ccc(-c2c(-c3cc(C(=O)O)ccn3)ncn2C)cc1`, the Potency result in assay [1] and in assay [2] was “inactive” throughout.

On to `Nc1nc(-n2cc(C(=O)O)c(=O)c3cc(F)c(N4CC(O)C4)c(Cl)c32)c(F)cc1F`, for which the Potency entry in assay [1] and in assay [2] was “inactive” in each case.

`CC(C)[C@H]1CC[C@@]2(O)COC(=O)[C@H]2[C@@H]1/C=C(\CO)C(=O)O`: the Potency entry in assay [1] and in assay [2] was “inactive” each time.

For `CC1C(=O)CC2C3CCC(C(=O)O)C12CC3(C)CO` (configuration not stated), the Potency result in assay [1] and in assay [2] was “inactive” each time.

For the compound `C/C=C1\[C@H](O[C@@H]2O[C@H](CO)[C@@H](O)[C@H](O)[C@H]2O)OC=C(C(=O)OC)[C@H]1CC(=O)O`, the Potency result in assay [1] and in assay [2] was “inactive” each time.

Turning to `CCC(COC)n1nnc2c(Nc3ccc(OC)cc3C)nc(C)cc21` (configuration not stated), the Potency entry in assay [1] and in assay [2] was “inactive” each time.

Turning to `CCCC(=O)O[C@@H]1[C@@H]2[C@@H](OC(C)=O)[C@]3(C)C(=O)[C@H]4[C@@H](OC(C)=O)C(C)(C)C[C@H]4[C@]3(C)C(=O)[C@@]2(OC(C)=O)C[C@@H]1C`, the Potency result in assay [1] and in assay [2] was “inactive” throughout.

`C=C1CC23CC1CCC2C12OC(=O)C(C)(CCC1O)C2C3C(=O)O` (configuration not stated): the Potency result in assay [1] and in assay [2] was “inactive” in each case.

Turning to `Cn1cncc1C(N)(c1ccc(Cl)cc1)c1ccc2c(c1)c(-c1cccc(Cl)c1)cc(=O)n2C` (configuration not stated), the Potency entry in assay [1] and in assay [2] was “inactive” each time.

Regarding `COc1c2ccoc2cc2oc(CO[C@@H]3O[C@H](CO)[C@@H](O)[C@H](O)[C@H]3O)cc(=O)c12`, the Potency entry in assay [1] and in assay [2] was “inactive” each time.
